This note sets out measurements from PMC5700166.

Positions count from the first letter of the chain named.

What all share (assay): protein-binding microarray (PBM); PBM: ~300 nM protein, 6 mM HEPES pH 7.8, 80 mM KCl, 0.5 mM EDTA, 0.5 mM EGTA, 6% glycerol, 35 ng/ul poly-dIdC, 1% milk, 1 h, room temperature; Ap Aiptasia and Nv Nematostella (sea anemones) / Co Capsaspora / Aq Amphimedon (sponge) / Dm Drosophila / Hu human; RHD is the Rel homology domain; high values mean tight binding
Settings in all cases: dsDNA, one strand shown

One experiment concerns the target T1, GST-Ap-NF-kB RHD (Exaiptasia pallida (Aiptasia), UniProt A0A913YAJ5 2-422).
T1 sequence: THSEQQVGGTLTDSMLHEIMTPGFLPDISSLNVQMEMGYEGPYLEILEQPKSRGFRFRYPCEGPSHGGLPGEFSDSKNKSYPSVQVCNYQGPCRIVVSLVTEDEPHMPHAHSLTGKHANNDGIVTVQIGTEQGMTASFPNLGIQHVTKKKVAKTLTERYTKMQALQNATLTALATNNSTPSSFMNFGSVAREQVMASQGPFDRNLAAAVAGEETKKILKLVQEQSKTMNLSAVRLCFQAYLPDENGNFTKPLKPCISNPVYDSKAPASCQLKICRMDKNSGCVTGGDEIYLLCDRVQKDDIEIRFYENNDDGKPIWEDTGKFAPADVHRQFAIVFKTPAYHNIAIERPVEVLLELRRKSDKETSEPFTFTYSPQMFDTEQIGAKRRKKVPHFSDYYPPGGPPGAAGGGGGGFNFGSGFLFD

The target of experiment [1] is T2, GST-Nv-NF-kB (Cys allele) (Nematostella vectensis, UniProt E5G601 2-411).
T2 sequence: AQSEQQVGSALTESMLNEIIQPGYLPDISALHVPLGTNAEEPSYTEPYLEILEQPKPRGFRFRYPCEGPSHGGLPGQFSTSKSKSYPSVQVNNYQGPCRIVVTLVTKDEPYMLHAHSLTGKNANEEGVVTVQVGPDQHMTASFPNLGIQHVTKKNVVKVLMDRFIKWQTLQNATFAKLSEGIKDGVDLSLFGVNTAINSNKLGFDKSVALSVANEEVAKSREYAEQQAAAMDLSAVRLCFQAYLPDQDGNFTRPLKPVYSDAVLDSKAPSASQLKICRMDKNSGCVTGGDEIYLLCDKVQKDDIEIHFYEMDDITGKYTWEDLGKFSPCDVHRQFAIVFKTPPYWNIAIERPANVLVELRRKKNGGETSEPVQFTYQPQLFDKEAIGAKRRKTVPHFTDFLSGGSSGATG

In experiment [2] the target is T3, GST-Nv-NF-kB (Ser allele) (Nematostella vectensis, UniProt A7UNT2 2-411).
T3 sequence: T2 sequence with Q21R, C66S, S207N, E215Q, V217A, E225K, A268E, D399E

A further experiment has as its target T4, GST-Co-NF-kB (Capsaspora owczarzaki, UniProt F1ARL5 200-546).
T4 sequence: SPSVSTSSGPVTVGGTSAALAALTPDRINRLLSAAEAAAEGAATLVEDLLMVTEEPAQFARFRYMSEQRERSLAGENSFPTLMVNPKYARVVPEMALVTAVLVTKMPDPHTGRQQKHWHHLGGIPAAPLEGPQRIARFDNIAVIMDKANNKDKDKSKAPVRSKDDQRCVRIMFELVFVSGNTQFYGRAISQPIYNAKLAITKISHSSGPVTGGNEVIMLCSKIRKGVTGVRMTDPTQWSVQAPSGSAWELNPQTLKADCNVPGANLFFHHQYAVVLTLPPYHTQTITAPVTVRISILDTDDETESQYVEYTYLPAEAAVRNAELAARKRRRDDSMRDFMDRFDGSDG

The next experiment has as its target T5, GST-Dm-Relish (Drosophila melanogaster, UniProt Q94527 99-473).
T5 sequence: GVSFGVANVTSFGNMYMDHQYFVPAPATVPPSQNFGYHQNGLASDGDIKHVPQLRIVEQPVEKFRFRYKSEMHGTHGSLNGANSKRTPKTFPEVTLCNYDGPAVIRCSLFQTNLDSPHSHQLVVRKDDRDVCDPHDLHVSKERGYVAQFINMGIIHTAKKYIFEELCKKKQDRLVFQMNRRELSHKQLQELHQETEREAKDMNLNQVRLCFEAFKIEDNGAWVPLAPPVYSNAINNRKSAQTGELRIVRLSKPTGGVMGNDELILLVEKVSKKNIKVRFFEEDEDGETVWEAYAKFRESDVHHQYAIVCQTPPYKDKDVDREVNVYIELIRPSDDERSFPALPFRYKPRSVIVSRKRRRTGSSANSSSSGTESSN

In another experiment the target is T6, GST-Aq-NF-kB (Amphimedon queenslandica, UniProt A9Y5G7 2-389).
T6 sequence: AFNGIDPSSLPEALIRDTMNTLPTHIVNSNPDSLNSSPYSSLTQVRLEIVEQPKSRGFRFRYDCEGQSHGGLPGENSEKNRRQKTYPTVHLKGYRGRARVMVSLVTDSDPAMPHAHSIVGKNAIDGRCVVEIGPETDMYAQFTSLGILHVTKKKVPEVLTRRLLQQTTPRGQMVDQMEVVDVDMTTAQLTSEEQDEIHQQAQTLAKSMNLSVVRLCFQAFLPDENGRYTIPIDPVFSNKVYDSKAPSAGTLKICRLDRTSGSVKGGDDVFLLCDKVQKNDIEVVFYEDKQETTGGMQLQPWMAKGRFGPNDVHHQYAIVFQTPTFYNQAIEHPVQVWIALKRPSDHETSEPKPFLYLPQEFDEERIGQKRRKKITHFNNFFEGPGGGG

Another experiment concerns the target GST-Hu-p50 (Homo sapiens, UniProt P19838 7-356).

Chain of GST-Hu-p50 (P19838 7-356): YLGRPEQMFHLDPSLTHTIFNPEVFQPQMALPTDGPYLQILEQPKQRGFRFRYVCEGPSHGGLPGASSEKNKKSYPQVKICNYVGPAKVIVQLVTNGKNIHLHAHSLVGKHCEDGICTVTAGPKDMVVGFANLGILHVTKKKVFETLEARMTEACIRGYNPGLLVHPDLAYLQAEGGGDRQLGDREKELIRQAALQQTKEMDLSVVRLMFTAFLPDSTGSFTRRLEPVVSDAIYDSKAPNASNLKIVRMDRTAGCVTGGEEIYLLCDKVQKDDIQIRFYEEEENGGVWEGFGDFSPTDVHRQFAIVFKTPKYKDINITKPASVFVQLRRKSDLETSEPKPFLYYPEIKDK

Consider “CCGATTAACATCAGGGGAGTTACTGATGTTAATCGGGTCTTGATTCGCTTGACGCTGCTG”, for which the binding signal worked out at 5.46 z-score with GST-Ap-NF-kB RHD; 4.25 z-score in experiment [1]; 4.83 z-score in experiment [2]; 3.43 z-score with GST-Co-NF-kB; 7.83 z-score in the experiment with GST-Dm-Relish; 5.17 z-score in the experiment with GST-Aq-NF-kB. The sequence also displayed a binding signal with GST-Hu-p50 of 4.45 z-score.
In the case of “CCGATTAACATCAGGGGGGACGATGATGTTAATCGGGTCTTGATTCGCTTGACGCTGCTG”, the binding signal with GST-Ap-NF-kB RHD came out at 5.01 z-score; in experiment [1] it was 4.55 z-score; in experiment [2], 4.5 z-score; in the experiment with GST-Co-NF-kB, 5.85 z-score; in the experiment with GST-Dm-Relish, 3.77 z-score; with GST-Aq-NF-kB, 4.63 z-score. In the experiment with GST-Hu-p50, this sequence had a binding signal of 3.85 z-score.
“CCGATTAACATCAGACTTTCCCATGATGTTAATCGGGTCTTGATTCGCTTGACGCTGCTG”: the binding signal in the experiment with GST-Ap-NF-kB RHD stood at 3 z-score; in experiment [1] it was 4.28 z-score; in experiment [2] it was 3.69 z-score; with GST-Co-NF-kB, 2.74 z-score; in the experiment with GST-Dm-Relish, 1.53 z-score; with GST-Aq-NF-kB, 4.28 z-score. The binding signal in the experiment with GST-Hu-p50 was 3.45 z-score.
Take “CCGATTAACATCAACGGATTCCCTGATGTTAATCGGGTCTTGATTCGCTTGACGCTGCTG”: the binding signal with GST-Ap-NF-kB RHD was found to be 2.31 z-score; in experiment [1] it was 3.57 z-score; in experiment [2] it was 3.98 z-score; with GST-Co-NF-kB, 2.89 z-score; with GST-Dm-Relish it was 5.42 z-score; in the experiment with GST-Aq-NF-kB, 2.97 z-score. The binding signal with GST-Hu-p50 worked out at 1.77 z-score.
For “CCGATTAACATCAAGATTCCCCCTGATGTTAATCGGGTCTTGATTCGCTTGACGCTGCTG”, the binding signal stood at 8.66 z-score with GST-Ap-NF-kB RHD; 9.42 z-score in experiment [1]; 10.6 z-score in experiment [2]; 9.18 z-score with GST-Co-NF-kB; 7.1 z-score in the experiment with GST-Dm-Relish; 7.31 z-score with GST-Aq-NF-kB. Also, the binding signal in the experiment with GST-Hu-p50 was 7.32 z-score.
Consider “CCGATTAACATCAGGGGAATGCATGATGTTAATCGGGTCTTGATTCGCTTGACGCTGCTG”, for which the binding signal turned out to be 5.82 z-score with GST-Ap-NF-kB RHD; 7.06 z-score in experiment [1]; 7.76 z-score in experiment [2]; 5.53 z-score with GST-Co-NF-kB; 3.2 z-score in the experiment with GST-Dm-Relish; 4.86 z-score in the experiment with GST-Aq-NF-kB. Besides, the binding signal with GST-Hu-p50 stood at 5.41 z-score.
For “CCGATTAACATCACGGGGAAACCTGATGTTAATCGGGTCTTGATTCGCTTGACGCTGCTG”, the binding signal with GST-Ap-NF-kB RHD is 7.51 z-score; in experiment [1], 7.32 z-score; in experiment [2], 9.2 z-score; with GST-Co-NF-kB it was 8.87 z-score; with GST-Dm-Relish, 7.04 z-score; in the experiment with GST-Aq-NF-kB, 6.23 z-score. The same sequence yielded a binding signal in the experiment with GST-Hu-p50 of 5.72 z-score.
Consider “CCGATTAACATCACATATTCCCCTGATGTTAATCGGGTCTTGATTCGCTTGACGCTGCTG”, for which the binding signal came to 7.49 z-score with GST-Ap-NF-kB RHD; 8.81 z-score in experiment [1]; 9.04 z-score in experiment [2]; 7.39 z-score with GST-Co-NF-kB; 4.55 z-score with GST-Dm-Relish; 6.7 z-score with GST-Aq-NF-kB. This sequence also yielded a binding signal with GST-Hu-p50 of 5.69 z-score.
As to “CCGATTAACATCAGGGAAGTTTATGATGTTAATCGGGTCTTGATTCGCTTGACGCTGCTG”, the binding signal with GST-Ap-NF-kB RHD was found to be 4.29 z-score; in experiment [1], 4.93 z-score; in experiment [2] it was 4.78 z-score; in the experiment with GST-Co-NF-kB it was 2.58 z-score; with GST-Dm-Relish, 3.35 z-score; in the experiment with GST-Aq-NF-kB, 5.26 z-score. This sequence came in with a binding signal in the experiment with GST-Hu-p50 of 3.73 z-score.
With “CCGATTAACATCAGGGGGAAGTATGATGTTAATCGGGTCTTGATTCGCTTGACGCTGCTG”, the binding signal with GST-Ap-NF-kB RHD amounted to 5.44 z-score; in experiment [1], 6.23 z-score; in experiment [2] it was 7.96 z-score; with GST-Co-NF-kB, 8.17 z-score; with GST-Dm-Relish it was 5.72 z-score; with GST-Aq-NF-kB it was 5.16 z-score. In the experiment with GST-Hu-p50, this sequence registered a binding signal of 5.57 z-score.
In the case of “CCGATTAACATCAGGGAAAACCCTGATGTTAATCGGGTCTTGATTCGCTTGACGCTGCTG”, the binding signal with GST-Ap-NF-kB RHD is 7.33 z-score; in experiment [1] it was 9.72 z-score; in experiment [2] it was 7.71 z-score; in the experiment with GST-Co-NF-kB, 3.49 z-score; with GST-Dm-Relish it was 9.01 z-score; with GST-Aq-NF-kB, 10.2 z-score. This sequence also registered a binding signal with GST-Hu-p50 of 5.66 z-score.
For the sequence “CCGATTAACATCAGTACTCCCCATGATGTTAATCGGGTCTTGATTCGCTTGACGCTGCTG”, the binding signal with GST-Ap-NF-kB RHD was determined as 3.64 z-score; in experiment [1], 2.81 z-score; in experiment [2], 2.45 z-score; in the experiment with GST-Co-NF-kB, 2.88 z-score; in the experiment with GST-Dm-Relish it was 4.81 z-score; with GST-Aq-NF-kB it was 2.35 z-score. Also, the binding signal with GST-Hu-p50 was 2.2 z-score.
